Several values for one entry are separate records, joined by “and”; a condition that tells them apart may be missing. Equal values may be shown once. Inconclusive results are not listed. Activity calls are given as the source filed them. Calls follow the shape of the dose curve; as a rule, active = well fitted inhibition curve with a large enough effect; inconclusive = small, poorly fitted or top-dose-only effect; inactive = flat fitted curve, though single readings scatter. Non-standard residues stand in square brackets, D forms with d. Residues, ends and D or L forms follow the SMILES beside them. *: point of attachment. Nva = CCC[C@H](N)C(=O)O; Cbz = O=C(OCc1ccccc1)*
Also: nearly all actives have a fitted effect of over 60% in size.

For the first assay, the system named is NIH3T3. In words: Cytotoxic Profiling of Annotated Libraries Using Quantitative High-Throughput Screening (AID 1296008). Also: potency is read from the fitted curve at half-maximal effect. As to max response: % is scaled to controls: 0 for no effect and ±100 for the full control effect. Particulars: Five cell lines viability, CellTiter-Glo ATP luminescence, 48-72 h; max response: hits give low values. Put shortly: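 Compounds were pin-transferred onto cells and incubated 48 or 72 hr at 37 degree Celsius, 95% humidity. CellTiter-Glo was added, plates sat 10 min at room temperature, then ATP-coupled luminescence was imaged as the viability read-out.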
(Cellular ATP, detected with luciferase, serves as a proxy for viable cell number.)
On to `C#C[C@]1(O)CC[C@@H]2[C@@H]3CCC4=CC(=O)CC[C@@H]4[C@H]3CC[C@@]21CC`, for which the max response is -8.04% (inactive).

`Nc1ccc(C(=O)Nc2cccc(-c3nc(N4CCOCC4)c4oc5ncccc5c4n3)c2)cn1`: the Potency was 2.31 µM (active).

Take `O=C(O)C=Cc1ccc(Cn2ccnc2)cc1`: the max response was -0.597% (inactive).

For `O=C(Nc1ccc(Oc2ccnc3[nH]ccc23)c(F)c1)c1cccn(-c2ccc(F)cc2)c1=O`, the outcome was inactive.

As to `CN[C@@H]1C[C@H]2O[C@@](C)([C@H]1OC)n1c3ccccc3c3c4c(c5c6ccccc6n2c5c31)C(=O)N[C@H]4O`, the Potency is 0.166 µM (active).

Consider `CCN1CCN(C(=O)N[C@H](C(=O)N[C@@H]2C(=O)N3C(C(=O)O)=C(CSc4nnnn4C)CS[C@@H]23)c2ccc(O)cc2)C(=O)C1=O`, for which the max response is 3.36% (inactive).

As for `CC(C)(N)c1ccc(-c2nc3ccccc3nc2-c2ccccc2)cc1`, the Potency is 25.9 µM (active).

As to `CO[C@@H]1[C@@H](O)[C@H](O)[C@@H](n2c3c(Cl)cccc3c3c4c(c5c6cccc(Cl)c6[nH]c5c32)C(=O)NC4=O)O[C@@H]1CO`, the Potency was 1.66 µM (active).

Consider `CCN(CC)Cc1ccc2cc(COC(=O)Nc3ccc(C(=O)NO)cc3)ccc2c1`, for which the Potency was 2.31 µM (active).

On to `c1cc(CN2CCCNCCNCCCNCC2)ccc1CN1CCCNCCNCCCNCC1`, for which the max response is -1.27% (inactive).

`CC(C)N1[N]C(=C2C=c3cc(O)ccc3=N2)c2c(N)ncnc21`: the Potency was 0.526 µM (active).

`CCCCOc1ccc(C(=O)Nc2ccc(F)cc2F)cc1`: the max response is -3.26% (inactive) and the call was inactive.

For the compound `Cn1cc(CNCC2CCN(c3ncc(C(=O)NO)cn3)CC2)c2ccccc21`, the Potency is 0.526 µM (active).

`N#CC(=C(O)c1ccc(Cl)cc1Cl)c1nc2cc(Cl)ccc2c(=O)[nH]1`: the max response was 1.52% (inactive).

On to `c1cncc(CN2CCC(n3ncc4c(N5CCOCC5)nc(-c5ccc6[nH]ccc6c5)nc43)CC2)c1`, for which the Potency is 9.35 µM (active) and 5.17 µM (active).

`C[C@H]1O[C@H](O[C@H]2[C@H](O)[C@@H](O)[C@@H](O[C@H]3[C@H](O)[C@@H](O)C(O)O[C@H]3CO)O[C@H]2CO)[C@H](O)[C@@H](O)[C@H]1N[C@H]1C=C(CO)[C@@H](O)[C@H](O)[C@@H]1O` (some centres undefined): the max response was -1.18% (inactive).

Regarding `COc1cc(N2CCC(C(N)=O)CC2)ccc1Nc1nc(N)c(Cl)c(Nc2ccccc2S(=O)(=O)C(C)C)n1`, the Potency was 3.72 µM (active).

`CCC[C@@H](C=O)NC(=O)[C@H](CC(C)C)NC(=O)[C@H](CC(C)C)NC(=O)OCc1ccccc1` (Cbz-Leu-Leu-[Nva]-aldehyde): the Potency was 14.8 µM (active).

As for `CC(Cc1ccc(O)c(O)c1)(NN)C(=O)O` (centres undefined), the max response is -2.89% (inactive).

In the case of `C[C@H](NCc1ccc2c(c1)nc(NC(=O)c1ccc(-c3cn[nH]c3)s1)n2CCc1ccccc1)C(C)(C)C`, the Potency was 2.64 µM (active).

The test system of another assay is HACAT. In words: qHTS assay to identify novel small-molecules to repurpose for Merkel cell carcinoma treatment (AID 1296009). The following applies: MCC and control cell lines, CellTiter-Glo viability, 72 h; at 44.8 µM (top of the series) unless noted. Put shortly: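 Luminescence from CellTiter-Glo, read 10 min after addition at room temperature, reported viability following a 72 hr, 37 degree celsius treatment with NPC or MIPE compounds in titration; values normalized to plate controls.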
For orientation: qHTS replaces the single test concentration by a dilution series.
Consider `O=C(Nc1ccc(Oc2ccnc3[nH]ccc23)c(F)c1)c1cccn(-c2ccc(F)cc2)c1=O`, for which the compound was called inactive.

In the case of `CCOC(=O)[C@@H](N)Cc1ccc(-c2cc(O[C@H](c3ccc(Cl)cc3-n3ccc(C)n3)C(F)(F)F)nc(N)n2)cc1`, the result was inactive.

Consider `CCCCOc1ccc(C(=O)Nc2ccc(F)cc2F)cc1`, for which the compound was classed as inactive.

The values are drawn from PubChem BioAssay (NCATS).
